Common to all, as to conditions: 60 µM; 5 days; temperature: 20 °C
Test [1] relates to Meloidogyne hapla J2. The test can be described thus: proportion of mobile M. hapla J2 relative to DMSO control (fraction of DMSO control); higher = more viable, less nematicidal, active = 0.7 or less. Put shortly:
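About 25 M. hapla J2 were added per 96-well well in distilled water, and compound was pinned to 60 µM final (0.6% v/v DMSO). Sealed plates were shaken at 200 rpm for 5 days at 20 °C, then 2 µL 1 M NaOH was added before microscopic mobility scoring. Mobility was divided by the mean of eight DMSO wells on the same plate, and two biological replicates were averaged.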

Test [2] concerns Caenorhabditis elegans dauer (daf-2(e1370)). The test can be described thus: proportion of mobile C. elegans dauer larvae relative to DMSO control (fraction of DMSO control); higher = more viable, less nematicidal, active = 0.63 or less; extreme values may be limits of the assay. The essentials:
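Compound was added by pinning to 60 µM final, giving 0.6% v/v DMSO, in 96-well plates containing about 20 C. elegans dauers per well in liquid NGM. These dauers came from synchronized larvae held on MYOB plates with E. coli OP50 for 48 h at 25 °C. Plates were sealed and shaken at 200 rpm at 20 °C for 5 days. Under a dissection microscope, the proportion of mobile worms was scored relative to DMSO wells, and two biological replicates were averaged.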

Test [3] concerns Ditylenchus dipsaci. The test can be described thus: proportion of mobile D. dipsaci (mixed stage) relative to DMSO control (fraction of DMSO control); higher = more viable, less nematicidal, active = 0.86 or less; extreme values may be limits of the assay. Put shortly:
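D. dipsaci were grown on pea plants in Gamborg B-5 agar and extracted through a filter funnel into water, and about 20 worms were added per 96-well well in distilled water. Compound was pinned to 60 µM final (0.6% v/v DMSO), and sealed plates were shaken at 200 rpm for 5 days at 20 °C. After 2 µL 1 M NaOH was added, mobile worms were scored microscopically. Mobility was expressed relative to DMSO controls and averaged over two biological replicates.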

Values without a mark were called inactive.

For `CC(Sc1nnc(-c2cccnc2)o1)C(=O)c1ccccc1` (configuration not stated), the “proportion of mobile M. hapla J2” value in test [1] is 1.03. Moreover, the “proportion of mobile C. elegans dauer larvae” value in test [2] was 1. Moreover, in test [3], the “proportion of mobile D. dipsaci” value is 1.

Turning to `COc1cccc(-c2noc(-c3ccccc3C)n2)c1`, the “proportion of mobile M. hapla J2” value in test [1] is 1.06. Further, in test [2], the “proportion of mobile C. elegans dauer larvae” value is 1. Further, the “proportion of mobile D. dipsaci” value in test [3] is 1.

As to `O=C(CSc1nnc(-c2cccc3ccccc23)o1)Nc1cccc(F)c1`, in test [1], the “proportion of mobile M. hapla J2” value was 0.999. Moreover, the “proportion of mobile C. elegans dauer larvae” value in test [2] was 1. The “proportion of mobile D. dipsaci” value in test [3] was 1.

As for `CC1Cc2ccccc2N1C(=O)CSc1nnc(-c2ccccc2)o1` (configuration not stated), in test [1], the “proportion of mobile M. hapla J2” value was 1.03. Further, in test [2], the “proportion of mobile C. elegans dauer larvae” value is 1. In test [3], the “proportion of mobile D. dipsaci” value is 1.

Consider `Brc1ccc(CSc2nnc(-c3ccco3)o2)cc1`, for which the “proportion of mobile M. hapla J2” value in test [1] was 0.995. The “proportion of mobile C. elegans dauer larvae” value in test [2] was 1. Also, in test [3], the “proportion of mobile D. dipsaci” value is 1.

In the case of `O=C(CSc1nnc(-c2ccncc2)o1)Nc1ccccc1Cl`, in test [1], the “proportion of mobile M. hapla J2” value is 0.724. Moreover, in test [2], the “proportion of mobile C. elegans dauer larvae” value was 1. In addition, the “proportion of mobile D. dipsaci” value in test [3] is 1.

In the case of `CC(C)CCC(=O)Nc1ccccc1-c1nc(-c2ccccn2)no1`, the “proportion of mobile M. hapla J2” value in test [1] is 1.03. Also, in test [2], the “proportion of mobile C. elegans dauer larvae” value is 1. Moreover, the “proportion of mobile D. dipsaci” value in test [3] was 1.

`COc1cccc(-c2noc(-c3ccc(C)cc3Cl)n2)c1`: the “proportion of mobile M. hapla J2” value in test [1] is 1. In addition, in test [2], the “proportion of mobile C. elegans dauer larvae” value was 1. Also, the “proportion of mobile D. dipsaci” value in test [3] was 1.

As to `Cc1ccc(-c2noc(-c3ccccc3C(=O)N3CCC(C)CC3)n2)cc1`, the “proportion of mobile M. hapla J2” value in test [1] is 0.999. Further, in test [2], the “proportion of mobile C. elegans dauer larvae” value was 1. In addition, the “proportion of mobile D. dipsaci” value in test [3] was 1.

On to `Cc1ccc(-c2nnc(SCC(=O)NCCc3ccccc3)o2)cc1`, for which, in test [1], the “proportion of mobile M. hapla J2” value was 1.01. Besides, in test [2], the “proportion of mobile C. elegans dauer larvae” value was 1. Also, the “proportion of mobile D. dipsaci” value in test [3] is 1.

`O=C(CSc1nnc(-c2cccnc2)o1)c1ccc2ccccc2c1`: the “proportion of mobile M. hapla J2” value in test [1] is 0.74. Further, in test [2], the “proportion of mobile C. elegans dauer larvae” value was 1. In addition, in test [3], the “proportion of mobile D. dipsaci” value is 1.

With `CCCCSc1nnc(-c2ccc(Br)cc2)o1`, the “proportion of mobile M. hapla J2” value in test [1] was 1. Also, the “proportion of mobile C. elegans dauer larvae” value in test [2] is 0.5 (active). The “proportion of mobile D. dipsaci” value in test [3] is 0.842 (active).

In the case of `Cc1ccc(-c2noc(-c3ccccc3C)n2)cc1`, the “proportion of mobile M. hapla J2” value in test [1] was 1.04. Also, in test [2], the “proportion of mobile C. elegans dauer larvae” value is 0.562 (active). The “proportion of mobile D. dipsaci” value in test [3] is 1.

Take `COc1ccc(-c2nnc(SCC(=O)Nc3ccc(Cl)cc3C)o2)cc1`: the “proportion of mobile M. hapla J2” value in test [1] is 0.709. Further, the “proportion of mobile C. elegans dauer larvae” value in test [2] is 1. The “proportion of mobile D. dipsaci” value in test [3] was 1.

For the molecule `Clc1ccccc1CSc1nnc(-c2ccncc2)o1`, the “proportion of mobile M. hapla J2” value in test [1] is 0.974. For the same molecule, in test [2], the “proportion of mobile C. elegans dauer larvae” value was 1. Moreover, in test [3], the “proportion of mobile D. dipsaci” value is 1.

As for `O=C(CSc1nnc(-c2ccc(Cl)cc2)o1)NC1CCCCC1`, the “proportion of mobile M. hapla J2” value in test [1] is 0.918. For the same molecule, in test [2], the “proportion of mobile C. elegans dauer larvae” value was 1. Moreover, the “proportion of mobile D. dipsaci” value in test [3] was 1.

As to `Cc1cc(OCc2nc(-c3ccncc3)no2)ccc1Br`, in test [1], the “proportion of mobile M. hapla J2” value was 1.05. Further, in test [2], the “proportion of mobile C. elegans dauer larvae” value is 1. Besides, in test [3], the “proportion of mobile D. dipsaci” value is 1.

With `Cc1ccccc1CSc1nnc(-c2ccccc2)o1`, the “proportion of mobile M. hapla J2” value in test [1] is 1.02. Besides, the “proportion of mobile C. elegans dauer larvae” value in test [2] was 1. The “proportion of mobile D. dipsaci” value in test [3] is 1.

With `Cn1c(SCc2nnc(-c3ccccc3)o2)nnc1-c1ccco1`, the “proportion of mobile M. hapla J2” value in test [1] was 0.827. The “proportion of mobile C. elegans dauer larvae” value in test [2] was 1. For the same molecule, in test [3], the “proportion of mobile D. dipsaci” value was 1.

In the case of `COc1ccccc1-c1nnc(SCC(=O)OCc2ccccc2)o1`, the “proportion of mobile M. hapla J2” value in test [1] is 0.978. Besides, in test [2], the “proportion of mobile C. elegans dauer larvae” value is 1. Also, in test [3], the “proportion of mobile D. dipsaci” value was 1.

Turning to `Cc1ccc(-c2nc(-c3ccccc3)no2)cc1C`, the “proportion of mobile M. hapla J2” value in test [1] is 0.884. The “proportion of mobile C. elegans dauer larvae” value in test [2] was 1. In addition, the “proportion of mobile D. dipsaci” value in test [3] was 1.

As for `Cc1ccc(C)c(-c2nc(-c3ccc(Cl)cc3)no2)c1`, the “proportion of mobile M. hapla J2” value in test [1] is 0.93. The “proportion of mobile C. elegans dauer larvae” value in test [2] is 1. Also, the “proportion of mobile D. dipsaci” value in test [3] is 1.

Turning to `Clc1ccc(-c2noc(COc3ccc4c(c3)OCO4)n2)cc1`, in test [1], the “proportion of mobile M. hapla J2” value is 0.899. In addition, the “proportion of mobile C. elegans dauer larvae” value in test [2] was 1. Further, in test [3], the “proportion of mobile D. dipsaci” value was 1.

For `CC(Sc1nnc(-c2ccccc2)o1)C(=O)Nc1nccs1` (configuration not stated), the “proportion of mobile M. hapla J2” value in test [1] is 1. The “proportion of mobile C. elegans dauer larvae” value in test [2] was 1. In addition, the “proportion of mobile D. dipsaci” value in test [3] was 1.

In the case of `CC(Sc1nnc(-c2ccco2)o1)C(=O)NC(c1ccccc1)c1ccccc1` (configuration not stated), the “proportion of mobile M. hapla J2” value in test [1] was 1.05. The “proportion of mobile C. elegans dauer larvae” value in test [2] was 1. In addition, the “proportion of mobile D. dipsaci” value in test [3] is 1.

Take `CCCOc1ccc(-c2nc(-c3ccncc3)no2)cc1`: in test [1], the “proportion of mobile M. hapla J2” value is 0.85. Moreover, the “proportion of mobile C. elegans dauer larvae” value in test [2] is 0.5 (active). In test [3], the “proportion of mobile D. dipsaci” value was 1.

In the case of `COc1ccccc1-c1nc(-c2ccc(Cl)cc2Cl)no1`, in test [1], the “proportion of mobile M. hapla J2” value was 1. For the same molecule, the “proportion of mobile C. elegans dauer larvae” value in test [2] was 1. The “proportion of mobile D. dipsaci” value in test [3] was 1.

As to `O=C(CSc1nnc(-c2ccc(Br)cc2)o1)Nc1cccc2ccccc12`, the “proportion of mobile M. hapla J2” value in test [1] is 0.923. Also, the “proportion of mobile C. elegans dauer larvae” value in test [2] is 1. The “proportion of mobile D. dipsaci” value in test [3] was 1.

For the molecule `Cc1cccc(-c2noc(-c3ccccc3F)n2)c1`, the “proportion of mobile M. hapla J2” value in test [1] is 0.874. The “proportion of mobile C. elegans dauer larvae” value in test [2] was 1. Moreover, the “proportion of mobile D. dipsaci” value in test [3] is 1.

As to `Fc1ccccc1-c1nc(-c2ccccc2)no1`, in test [1], the “proportion of mobile M. hapla J2” value was 0.991. For the same molecule, the “proportion of mobile C. elegans dauer larvae” value in test [2] is 1. Besides, in test [3], the “proportion of mobile D. dipsaci” value is 1.

For the molecule `Clc1ccc(OCc2nc(-c3ccncc3)no2)cc1`, in test [1], the “proportion of mobile M. hapla J2” value was 0.749. The “proportion of mobile C. elegans dauer larvae” value in test [2] is 0.645. Besides, in test [3], the “proportion of mobile D. dipsaci” value is 1.

For the molecule `c1ccc2cc(-c3nc(-c4ccncc4)no3)ccc2c1`, the “proportion of mobile M. hapla J2” value in test [1] was 0.994. The “proportion of mobile C. elegans dauer larvae” value in test [2] was 1. For the same molecule, in test [3], the “proportion of mobile D. dipsaci” value was 1.

`CCOc1ccc(-c2noc(-c3ccncc3)n2)cc1OC`: the “proportion of mobile M. hapla J2” value in test [1] is 1. Also, the “proportion of mobile C. elegans dauer larvae” value in test [2] is 1. For the same molecule, the “proportion of mobile D. dipsaci” value in test [3] is 1.

On to `Brc1ccc(-c2nnc(SCc3ccccc3)o2)cc1`, for which the “proportion of mobile M. hapla J2” value in test [1] is 1.04. For the same molecule, the “proportion of mobile C. elegans dauer larvae” value in test [2] was 1. Also, in test [3], the “proportion of mobile D. dipsaci” value was 1.
